Results: the supplement of paper PMC9925115
± gives the uncertainty stated by the source.

Key:
FLX1 = assay: cell viability z-score within plate (CellTiter-Glo), mean of 3 biological replicates; higher = higher viability relative to plate (less growth inhibition); conditions: 2 µM; time (hr): 120
Experimental: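 FLX1 fibrolamellar carcinoma cells (DNAJB1-PRKACA fusion), 600 cells/well in 384-well plates, treated with a Selleck kinase inhibitor library (L1200) at 2 uM for 5 days (120 hr); viability by CellTiter-Glo. A z-score was computed within each plate and averaged over three biological replicates.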

[1] = test system: FLX1 + dox-induced PRKAR1A G325D; assay: difference in log2 fold change of viability vs plate median (dox-induced PRKAR1A G325D minus uninduced); higher = compound less effective when PKA is inhibited; conditions: concentration: not stated (2 or 5 uM); 5 days
Experimental: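 For each plate a log2 fold change vs the plate median was derived, and the values without dox were subtracted from those with dox, averaged over three biological replicates.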

CN1CC[C@H](c2c(O)cc(O)c3c(=O)cc(-c4ccccc4Cl)oc23)[C@H](O)C1 [Flavopiridol (Alvocidib)]
cell viability z-score within plate (FLX1): 0.251 ± 0.25 | difference in log2 fold change of viability [1]: 0.251

COC(=O)Nc1ccc(-c2nc(N3CCOCC3)c3cnn(C4CCN(C(=O)OC)CC4)c3n2)cc1
cell viability z-score within plate (FLX1): 0.411 ± 0.44 | difference in log2 fold change of viability [1]: 0.71

C=CC(=O)N1CCC[C@@H](n2nc(-c3ccc(Oc4ccccc4)cc3)c3c(N)ncnc32)C1
cell viability z-score within plate (FLX1): 0.337 ± 0.4 | difference in log2 fold change of viability [1]: -2.14

O=C1NC(=O)C(c2cnc3ccccn23)=C1c1cn2c3c(cc(F)cc13)CN(C(=O)N1CCCCC1)CC2
cell viability z-score within plate (FLX1): 1.17 ± 1.1 | difference in log2 fold change of viability [1]: 0.116

COc1ccccc1-c1cc(Nc2cccc(CS(N)(=O)=O)c2)ncn1
cell viability z-score within plate (FLX1): 0.545 ± 1.1 | difference in log2 fold change of viability [1]: 0.055

COc1cc2c(Oc3ccc(NC(=O)C4(C(=O)Nc5ccc(F)cc5)CC4)cc3F)ccnc2cc1OCCCN1CCOCC1
cell viability z-score within plate (FLX1): -0.77 ± 2.3 | difference in log2 fold change of viability [1]: -0.0914

CNC(=O)CN1CCC(Oc2cc3c(Nc4cccc(Cl)c4F)ncnc3cc2OC)CC1 [Sapitinib (AZD8931)]
cell viability z-score within plate (FLX1): 0.472 ± 0.47 | difference in log2 fold change of viability [1]: -0.745

Fc1cc(-c2cccc3ncc(-c4cnn(C5CCNCC5)c4)nc23)cc(F)c1CN1CCOCC1
cell viability z-score within plate (FLX1): -1.08 ± 1.1 | difference in log2 fold change of viability [1]: 0.246

Cc1cc(F)c(Nc2ncnc3cc(OCc4ccccc4)ccc23)cc1O
cell viability z-score within plate (FLX1): -0.328 ± 0.22 | difference in log2 fold change of viability [1]: 0.0836

CCn1c(-c2nonc2N)nc2c(C#CC(C)(C)O)ncc(OC[C@H]3CCCNC3)c21
cell viability z-score within plate (FLX1): -1.24 ± 0.86 | difference in log2 fold change of viability [1]: 0.00672

Cc1c(NC(=O)c2ccc(C(C)(C)C)cc2)cccc1-c1cn(C)c(=O)c(Nc2ccc(C(=O)N3CCOCC3)cc2)n1
cell viability z-score within plate (FLX1): 0.367 ± 0.26 | difference in log2 fold change of viability [1]: 0.119

CCCCCCCCCCCCc1ccc(S(=O)(=O)Nc2nncs2)cc1
cell viability z-score within plate (FLX1): 1.17 ± 0.77 | difference in log2 fold change of viability [1]: 0.132
